Experimental data as given in PubChem BioAssay AID1777 (Sanford-Burnham Center for Chemical Genomics, 2009).
The whole screen tested about 280,000 compounds, of which about 50 (0.02%) were called active. The full list was thinned out, with actives kept by preference. Measured potencies and affinities stand elsewhere. Unmarked numbers belong to inactive results. Cut-off read from the data, not from the text of the source: active = activation above about 50% (passing the limit was not always enough); inactive = the rest.

The compounds below were run against Kappa-type opioid receptor (Homo sapiens) (UniProt P41145) (assay: KOR agonists, beta-arrestin recruitment, primary screen, cell-based, luminescence, uHTS (AID 1777)). Details: at 10 µM, active compounds read high.
Sequence of Kappa-type opioid receptor (Homo sapiens) (P41145 whole entry, looked up): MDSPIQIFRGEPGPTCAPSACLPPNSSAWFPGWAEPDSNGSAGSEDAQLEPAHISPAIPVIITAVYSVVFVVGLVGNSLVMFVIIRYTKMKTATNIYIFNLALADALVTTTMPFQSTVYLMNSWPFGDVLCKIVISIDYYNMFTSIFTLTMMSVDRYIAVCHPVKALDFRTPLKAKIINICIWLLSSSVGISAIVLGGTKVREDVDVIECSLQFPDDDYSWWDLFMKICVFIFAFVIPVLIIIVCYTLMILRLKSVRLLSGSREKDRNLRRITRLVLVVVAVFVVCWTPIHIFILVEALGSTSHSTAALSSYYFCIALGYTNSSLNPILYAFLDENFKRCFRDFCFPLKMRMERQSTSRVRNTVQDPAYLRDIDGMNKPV

Structure (SMILES) | activation
Cc1cccc(C(C)C)c1NC(=O)c1ccc(COc2ccc3c(C)cc(=O)oc3c2)cc1 | 3.9%
CCOc1ccc(N2C(=O)Nc3ccc(Br)cc3C2(O)C(=O)NCCN(C)C)cc1 (stereo not given) | -0.1%
Cc1ccc(OC(C)c2nnc(N)s2)cc1Cl (stereo not given) | -0.5%
Cn1c2ccccc2c(=O)c2ccc(C#CC3(N)CCCCC3)cc21 | -3.1%
CNC(=O)/C(C#N)=C/c1ccc(-c2nc3ccccc3s2)o1 | 169% (active)
CCCC(=O)NC(c1ccc(Cl)cc1Cl)c1ccc2cccnc2c1O (stereo not given) | -5.3%
Cn1c(=O)c2c(nc(Oc3ccc4c(c3)OCO4)n2Cc2ccc(F)cc2)n(C)c1=O | 67.5% (active)
CCC(C)(C(=O)NC1CCCC1)N(C(=O)c1cnccn1)c1ccccc1 (stereo not given) | -12.3%
O=C(Nc1nc(-c2ccccc2)cs1)c1ccccc1NS(=O)(=O)c1ccc(F)cc1 | 111% (active)
COc1ccc(N=C2SCC(=O)N2CCc2ccc(OC)c(OC)c2)cc1 | 23.1%
O=C(CN1C(=O)COc2ccccc21)N(Cc1ccc2c(c1)OCO2)CC1CCCO1 (stereo not given) | 72.1%
Cc1ccccc1NC(=S)N(Cc1cccs1)C1CCCCC1 | -6.5%
C(=C\c1ccccc1)/CSc1nnc(-c2cnccn2)n1Cc1ccco1 | 16.2%
Cc1cc(C)n(CCNC(=O)c2cc(COc3ccc4ncccc4c3)on2)n1 | 0.2%
COC(=O)CSc1nnc(-c2ccccn2)n1Cc1ccco1 | -0.5%
O=C1C2ON(c3ccccc3)C(c3cccnc3)C2C(=O)N1c1ccccc1 (stereo not given) | -3.9%
Cc1cc(Nc2ccc(Cl)cc2)n2ncnc2n1 | -0.8%
Cn1c(=O)c2c(nc(Oc3ccc4c(c3)OCO4)n2Cc2ccc(Br)cc2)n(C)c1=O | 9.8%
CN(C)/C=C/C(=O)c1cccc(C(F)(F)F)c1 | 2.5%
Cc1cccc(C)c1NC(=O)C1(N(C(=O)c2ccccn2)c2ccc(O)cc2)CCCCC1 | -0.3%
CN(C)/C=C/C(=O)c1ccc(S(=O)(=O)c2ccccc2)cc1 | -5%
Cc1cc(C)n(-c2cccc(CN3CCC(CO)(Cc4ccccc4)CC3)c2)n1 | -3.3%
CC(N=C(NC#N)Nc1ccncc1)C(C)(C)C (stereo not given) | -0.9%
COC(=O)C1=CN(CC2CCCO2)C=C(C(=O)OC)C1c1ccsc1 (stereo not given) | -4.3%
CCc1ccccc1NC(=O)c1cccc(N2C(=O)C3C4CCC(C4)C3C2=O)c1 (stereo not given) | 3.3%
CN(C)S(=O)(=O)c1ccc(NC(=O)N2CCN(c3ccccc3)CC2)cc1 | 22.3%
CCOC(=O)CSc1nnc2n(Cc3ccccc3)c(=O)c3c4c(sc3n12)CCC4 | -9.3%
O=C(c1ccc(=O)[nH]c1)N(Cc1ccco1)C1(C(=O)NC2CCCC2)CCCCC1 | 6%
CCn1c(=O)c(-c2ccccc2)c(O)c2ccccc21 | 1.3%
CCOC(=O)N1CCC(N(CCOC)C(=O)Nc2ccc(Cl)c(Cl)c2)CC1 | -4.1%
